Values joined by “and” are separate entries in the source; they are usually repeats but may differ in a detail not shown here. Identical values can stand only once. Where a structure was tested more than once in an assay, its records may differ in their call. Active and inactive are the calls of the source. The calls were made as follows: active = hit-call score of the fitted dose curve at least 0.9, where 1 is the maximum; inactive = score below 0.9.
Legend:
[1] = read-out: Monocyte Chemoattractant Protein-1 (MCP1), CCL2 (gene 6347); assay: BSK_BF4T_MCP1: BioMAP Diversity Plus: BF4T Assay for Monocyte Chemoattractant Protein-1 (MCP1) Biomarker Activity (AID 2284259); conditions: primary human bronchial epithelial cells with fibroblasts
Summary of the method: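 Co-culture of bronchial epithelial cells and dermal fibroblasts dosed with chemical; MCP-1 measured by ELISA 24 h later. Activity fitted in positive direction versus DMSO; cytotoxicity checked by SRB staining in parallel cultures.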

[2] = read-out: Intercellular Adhesion Molecule 1 (ICAM1), ICAM1 (gene 3383); assay: BSK_BF4T_ICAM1: BioMAP Diversity Plus: BF4T Assay for Intercellular Adhesion Molecule 1 (ICAM1) Biomarker Activity (AID 2284260); conditions: primary human bronchial epithelial cells with fibroblasts
Summary of the method: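 Co-culture of human bronchial epithelial cells and dermal fibroblasts exposed 24 h to chemical; cell-surface ICAM-1 quantified by ELISA. Parallel SRB total-protein staining assessed cytotoxicity; activity fitted relative to DMSO.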

[3] = read-out: Interleukin-8 (IL8), CXCL8 (gene 3576); assay: BSK_MyoF_IL8: BioMAP Diversity Plus: MyoF Assay for Interleukin-8 (IL8) Biomarker Activity (AID 2284261); conditions: primary human lung fibroblasts
Summary of the method: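 IL-8 levels were measured by ELISA in human lung fibroblasts harvested 24 h after compound addition. Responses were analysed as gain of signal over the DMSO baseline.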

[4] = read-out: CD90, THY1 (gene 7070); assay: BSK_BF4T_CD90: BioMAP Diversity Plus: BF4T Assay for CD90 Biomarker Activity (AID 2284262); conditions: primary human bronchial epithelial cells with fibroblasts
Summary of the method: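 Co-culture of human bronchial epithelial cells and dermal fibroblasts, 24 h compound exposure. Cell-surface CD90 measured by ELISA relative to DMSO; parallel SRB total-protein staining for cytotoxicity.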

[5] = read-out: Interleukin-8 (IL8), CXCL8 (gene 3576); assay: BSK_BF4T_IL8: BioMAP Diversity Plus: BF4T Assay for Interleukin-8 (IL8) Biomarker Activity (AID 2284263); conditions: primary human bronchial epithelial cells with fibroblasts
Summary of the method: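 Human bronchial epithelial cells with dermal fibroblasts co-culture; IL-8 measured by ELISA 24 hours after dosing, fitted vs DMSO. Cytotoxicity tracked in parallel cultures by SRB total-protein staining.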

[6] = read-out: Interleukin-1 alpha (IL1a), IL1A (gene 3552); assay: BSK_BF4T_IL1a: BioMAP Diversity Plus: BF4T Assay for Interleukin-1 alpha (IL1a) Biomarker Activity (AID 2284264); conditions: primary human bronchial epithelial cells with fibroblasts
Summary of the method: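 Human bronchial epithelial cells co-cultured with dermal fibroblasts, dosed and read at 24 h. Secreted/surface IL-1α quantified by ELISA; gain-of-signal fitted relative to DMSO baseline. Parallel SRB total-protein staining tracked cytotoxicity.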

[7] = BSK_MyoF_SRB: Viability Assessment in the BioMAP Diversity Plus: MyoF Assay (AID 2284267); conditions: primary human lung fibroblasts;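 also: total protein by SRB absorbance in parallel cultures as cytotoxicity measure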
Summary of the method: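 Read-out is SRB absorbance at 560 nm, reflecting total protein in parallel lung fibroblast cultures harvested 24 h after compound addition. Cells were TCA-fixed (10%) and stained with 0.1% SRB; activity is referenced to DMSO.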

[8] = read-out: Matrix Metallopeptidase 1 (MMP1), MMP1 (gene 4312); assay: BSK_MyoF_MMP1: BioMAP Diversity Plus: MyoF Assay for Matrix Metallopeptidase 1 (MMP1) Biomarker Activity (AID 2284268); conditions: primary human lung fibroblasts
Summary of the method: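 Lung fibroblast cultures were dosed with test chemicals and, after 24 h, MMP1 levels were measured by ELISA; responses were referenced to DMSO and analysed for increases.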

[9] = read-out: TIMP metallopeptidase inhibitor 1 (TIMP1), TIMP1 (gene 7076); assay: BSK_MyoF_TIMP1: BioMAP Diversity Plus: MyoF Assay for TIMP metallopeptidase inhibitor 1 (TIMP1) Biomarker Activity (AID 2284269); conditions: primary human lung fibroblasts
Summary of the method: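 ELISA read-out of TIMP-1 from primary human lung fibroblast cultures 24 h after compound dosing; gain of signal relative to DMSO vehicle baseline defines activity.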

[10] = read-out: Matrix Metallopeptidase 1 (MMP1), MMP1 (gene 4312); assay: BSK_BF4T_MMP1: BioMAP Diversity Plus: BF4T Assay for Matrix Metallopeptidase 1 (MMP1) Biomarker Activity (AID 2284270); conditions: primary human bronchial epithelial cells with fibroblasts
Summary of the method: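 Co-culture of human bronchial epithelial cells and dermal fibroblasts; MMP-1 levels measured by ELISA 24 hours after chemical dosing, relative to DMSO. Cytotoxicity checked in parallel cultures by SRB total-protein staining.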

[11] = read-out: Matrix Metallopeptidase 3 (MMP3), MMP3 (gene 4314); assay: BSK_BF4T_MMP3: BioMAP Diversity Plus: BF4T Assay for Matrix Metallopeptidase 3 (MMP3) Biomarker Activity (AID 2284271); conditions: primary human bronchial epithelial cells with fibroblasts
Summary of the method: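 Co-culture of human bronchial epithelial cells and dermal fibroblasts dosed 24 h; MMP-3 measured by ELISA, positive-direction fit versus DMSO. Cytotoxicity tracked by SRB total-protein staining (560 nm) in parallel cultures.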

[12] = read-out: Tissue plasminogen activator (tPA), PLAT (gene 5327); assay: BSK_BF4T_tPA: BioMAP Diversity Plus: BF4T Assay for Tissue plasminogen activator (tPA) Biomarker Activity (AID 2284272); conditions: primary human bronchial epithelial cells with fibroblasts
Summary of the method: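 tPA level quantified by ELISA at 24 h post-treatment in bronchial epithelial/dermal fibroblast co-cultures, gain of signal scored against DMSO baseline. Parallel cultures stained with 0.1% SRB (560 nm) to flag overt cytotoxicity.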

[13] = read-out: Plasminogen Activator Inhibitor-1 (PAI1), SERPINE1 (gene 5054); assay: BSK_BF4T_PAI1: BioMAP Diversity Plus: BF4T Assay for Plasminogen Activator Inhibitor-1 (PAI1) Biomarker Activity (AID 2284273); conditions: primary human bronchial epithelial cells with fibroblasts
Summary of the method: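 Co-culture of human bronchial epithelial cells and dermal fibroblasts exposed to compound for 24 h. PAI-1 measured by ELISA; activity fitted in positive direction versus DMSO. Parallel SRB staining assessed overt cytotoxicity.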

[14] = BSK_BF4T_SRB: Viability Assessment in the BioMAP Diversity Plus: BF4T Assay (AID 2284274); conditions: primary human bronchial epithelial cells with fibroblasts
Summary of the method: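 Co-culture of human bronchial epithelial cells and dermal fibroblasts (BioMAP BF4T) exposed 24 h. Total protein by sulforhodamine B staining (0.1% SRB after 10% TCA fixation, 560 nm) in parallel cultures; fitted vs DMSO.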

[15] = read-out: urokinase Plasminogen Activator (uPA), PLAU (gene 5328); assay: BSK_BF4T_uPA: BioMAP Diversity Plus: BF4T Assay for urokinase Plasminogen Activator (uPA) Biomarker Activity (AID 2284275); conditions: primary human bronchial epithelial cells with fibroblasts
Summary of the method: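 Co-culture of human bronchial epithelial cells and dermal fibroblasts; uPA quantified by ELISA 24 hours after dosing, fitted relative to DMSO. Parallel SRB total-protein staining assessed overt cytotoxicity.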

[16] = read-out: Matrix Metallopeptidase 9 (MMP9), MMP9 (gene 4318); assay: BSK_BF4T_MMP9: BioMAP Diversity Plus: BF4T Assay for Matrix Metallopeptidase 9 (MMP9) Biomarker Activity (AID 2284276); conditions: primary human bronchial epithelial cells with fibroblasts
Summary of the method: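 Co-culture of human bronchial epithelial cells and dermal fibroblasts dosed for 24 h; MMP-9 quantified by ELISA and fitted upward versus DMSO. Cytotoxicity monitored in parallel cultures by SRB total-protein staining at the biomarker time point.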

[17] = read-out: Interleukin-8 (IL8), CXCL8 (gene 3576); assay: BSK_IMphg_IL8: BioMAP Diversity Plus: IMphg Assay for Interleukin-8 (IL8) Biomarker Activity (AID 2284277); conditions: primary human endothelial cells with macrophages
Summary of the method: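 Co-culture of human venular endothelial cells and macrophages exposed to chemicals for 24 h; IL-8 quantified by ELISA and compared against the DMSO baseline, with SRB total-protein staining in parallel cultures for cytotoxicity.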

[18] = read-out: Intercellular Adhesion Molecule 1 (ICAM1), ICAM1 (gene 3383); assay: BSK_BE3C_ICAM1: BioMAP Diversity Plus: BE3C Assay for Intercellular Adhesion Molecule 1 (ICAM1) Biomarker Activity (AID 2284278); conditions: primary human bronchial epithelial cells
Summary of the method: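 Human primary bronchial epithelial cultures; compound added; 24 h incubation; cell-surface ICAM-1 measured by ELISA; signal increase fitted relative to DMSO negative control.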

[19] = read-out: KRT18 (gene 3875); assay: BSK_BF4T_Keratin818: BioMAP Diversity Plus: BF4T Assay for Keratin 818 Biomarker Activity (AID 2284266); conditions: primary human bronchial epithelial cells with fibroblasts
Summary of the method: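 Co-culture of human bronchial epithelial cells and dermal fibroblasts, chemical exposure 24 h. Keratin 8/18 measured by ELISA; positive-direction fit vs DMSO. SRB total protein run in parallel cultures for cytotoxicity.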

[20] = read-out: Decorin, DCN (gene 1634); assay: BSK_MyoF_Decorin: BioMAP Diversity Plus: MyoF Assay for Decorin Biomarker Activity (AID 2284265); conditions: primary human lung fibroblasts
Summary of the method: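 Compound is added to lung fibroblast cultures; cells incubate 24 h; decorin is then measured by ELISA; the response is analysed upward against DMSO controls.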

Measured: AC50

CCOC(=O)CC(=O)C(F)(F)C(F)(F)F
not listed: [19] | [20]
inactive: all other assays above

O=C(Cl)C(F)(F)C(F)(F)C(F)(F)C(F)(F)C(F)(F)C(F)(F)F
inactive: [1] | [2] | [3] | [4] | [5] | [7] | [8] | [9] | [10] | [11] | [12] | [13] | [14] | [15] | [16] | [17] | [18]
active: [17] 15.8 µM and 21.5 µM

C=CC(=O)OCC(F)(F)C(F)(F)C(F)(F)C(F)(F)C(F)(F)C(F)(F)C(F)(F)C(F)F
active: [8] 39.7 µM and 30 µM
not listed: [20]
inactive: all other assays above

CNS(=O)(=O)C(F)(F)C(F)(F)C(F)(F)C(F)(F)C(F)(F)C(F)(F)C(F)(F)C(F)(F)F
inactive: [1] | [2] | [3] | [4] | [5] | [7] | [8] | [9] | [10] | [11] | [12] | [13] | [14] | [15] | [16] | [17] | [18]
active: [3] 9.75 µM | [5] 46.3 µM | [11] 13.3 µM | [17] 14.5 µM

NC(O)(C(F)(F)F)C(F)(F)F
not listed: [19]
inactive: all other assays above

O=C(O)CCC(F)(F)C(F)(F)C(F)(F)C(F)(F)C(F)(F)C(F)(F)C(F)(F)F
active: [1] 0.949 µM | [17] 1.98 µM and 2.14 µM
inactive: [1] | [2] | [3] | [4] | [5] | [7] | [8] | [9] | [10] | [11] | [12] | [13] | [14] | [15] | [16] | [18]

NS(=O)(=O)C(F)(F)C(F)(F)C(F)(F)C(F)(F)C(F)(F)C(F)(F)F
active: [1] 7.99 µM | [7] 13.4 µM and 30 µM | [11] 49.5 µM | [17] 16.3 µM and 8.64 µM
inactive: [1] | [2] | [3] | [4] | [5] | [8] | [9] | [10] | [11] | [12] | [13] | [14] | [15] | [16] | [18]

— PubChem BioAssay (EPA / NIEHS)
